Source: PubChem BioAssay AID720513 (Broad Institute, 2013)
Screen size: about 2,100 compounds; about 480 (23%) were called active. Not shown: some 5% with an inconclusive outcome.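 Rule for the calls: active = fitted curve reaches 40% activation at or below the top valid concentration, in every replicate test; inconclusive = replicate tests disagree on the call; inactive = the rest, including activity in the opposite direction.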 Not all results are given here. Measured potencies and affinities stand elsewhere.

experiment: activators raising PGC1a acetylation in cells, dose response, cell-based, cherry-picked samples, set 6 (AID 720513); settings: U2OS PGC1a acetylation AlphaLISA, overnight, 0 = neutral, -100 = inhibitor control; series mostly up to 19.5 µM;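 note: cells made to overexpress flag tagged PGC1a plus GCN5 acetyltransferase by viral infection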

SMILES	outcome
CCCN(CC)c1ncnc2[nH]ncc12	inactive
CCCOC1CCCN(C(=O)c2cc(Cl)c(Cl)cc2C(=O)O)C1 (configuration not stated)	inactive
COc1ccc(-n2nc(C#N)c(Cl)cc2=O)cc1	inactive
Cc1ccc(N2C(=O)c3ccccc3NC2C(C)Cc2ccc3c(c2)OCO3)cc1 (configuration not stated)	inactive
C[C@H](CO)N1C[C@H](C)[C@H](CN(C)Cc2ccc(Oc3ccccc3)cc2)Oc2c(NC(=O)Nc3ccc4c(c3)OCO4)cccc2C1=O	inactive
Cc1ccc(S(=O)(=O)N(C)C[C@@H]2OCCCC[C@H](C)Oc3ccc(NS(C)(=O)=O)cc3C(=O)N([C@@H](C)CO)C[C@@H]2C)cc1	inactive
Cc1nc2ccccc2n2c(O)c(CC(=O)O)cc12	inactive
Cc1ccc(S(=O)(=O)N(C)C[C@H]2OCCCC[C@H](C)Oc3ccc(N(C)C)cc3C(=O)N([C@H](C)CO)C[C@@H]2C)cc1	inactive
C(=C\c1ccccc1)/CN1CCN(C(c2ccnc3ccccc23)c2nnnn2C2CCCCC2)CC1 (configuration not stated)	inactive
COc1cccc(CNC(=O)CCC2CCCN(Cc3ccc(OC(F)F)cc3)C2)c1 (configuration not stated)	inactive
COc1ccc(C[C@@H]2OC3(C=CC(=O)C=C3)O[C@H]2Cc2ccc(OC)cc2)cc1	inactive
CC(=O)N(CCC(Cc1ccccc1)c1ccc2c(c1)OCO2)Cc1ccccc1F (configuration not stated)	inactive
O=C(CN1CCOCC1)N[C@H]1CC[C@H](CCNC(=O)Nc2cc(F)ccc2F)O[C@H]1CO	inactive
Cn1c(C(C#N)C(=O)c2sc3ccccc3c2Cl)nc2ccccc21 (configuration not stated)	inactive
Cc1cccc(N2CCN(CC3CCCCC3)CC2)c1C	inactive
Cc1ccc(N2CCN(CC(O)COC3CCCCC3)CC2)cc1 (configuration not stated)	inactive
CN1CCN(c2ccc([N+](=O)[O-])cc2C(=O)Nc2ccccc2)CC1	inactive
CCC(=O)N1CCN(c2ccc(Cl)cc2NC(=O)c2ccc([N+](=O)[O-])o2)CC1	inactive
CC1CCCN(C(=O)Cc2ccc(F)cc2)C1 (configuration not stated)	inactive
CC(c1ccccc1)C1CC(=O)N(c2ccc([N+](=O)[O-])cc2)C1=O (configuration not stated)	inactive
CC(C)C(NC(=O)c1ccc(C(C)(C)C)cc1)C(=O)O (configuration not stated)	inactive

SMILES	outcome
C[C@@H]1CCCCO[C@H](CN(C)C(=O)NC2CCCCC2)[C@@H](C)CN([C@@H](C)CO)C(=O)c2cc(NC(=O)NC3CCCCC3)ccc2O1	inactive
N#Cc1c(-c2ccccc2)c(-c2ccccc2)nn(CC(=O)NNC(=O)Nc2ccc(Cl)cc2)c1=O	inactive
O=C(c1nc2nc(-c3ccccc3)cc(C(F)(F)F)n2n1)N1CCCCC1	inactive
CC[C@H](C)[C@H](NC(=O)c1ccc(Cl)cc1)C(=O)OCC(=O)c1ccc2c(c1)NC(=O)CO2	inactive
OCC1(Cc2ccc(F)cc2F)CCCN(Cc2ccc(Cl)cc2)C1 (configuration not stated)	inactive
COc1cccc(CN2CCC(CO)(CC3CCCCO3)CC2)c1 (configuration not stated)	inactive
N#Cc1cccc(-c2ccc(C3[C@@H]4CN(Cc5ccccc5F)C[C@H]3N4)cc2)c1 (some centres not stated)	inactive
COc1cccc(C2c3[nH]c4ccccc4c3CCN2Cc2cnc(C)s2)c1OC (configuration not stated)	inactive
CCc1nccn1S(=O)(=O)c1cc(C)c(OC)cc1C	inactive
COc1ccc(NC(=O)N[C@H]2CC[C@@H](CCn3cc(-c4ccccc4F)nn3)O[C@H]2CO)cc1	inactive
CCOCCCNC(=O)C1CCN(C(=O)Nc2ccc(C)cc2)CC1	inactive
CCOC(=O)c1ccc(NC(=O)CCS(=O)(=O)c2ccc(Br)s2)cc1	inactive
Cc1cc(=O)[nH]c(SCC(=O)N2CCc3ccccc3C2)n1	inactive
CN(C)S(=O)(=O)c1cc(NC(=O)CN2CCc3ccccc32)ccc1Cl	inactive
CCOC(=O)c1cnn(-c2ccccc2)c1-n1cccc1C(=O)C(=O)Nc1ccc(F)cc1	inactive
CC(C(=O)N1CCc2ccccc2C1)N(c1ccccc1)S(C)(=O)=O (configuration not stated)	inactive
CC(C)Oc1ccc2nnnn2n1	inactive
CCCSCC(=O)Nc1ncc2c(n1)-c1ccccc1CC2	inactive
C[C@H]1CN([C@@H](C)CO)S(=O)(=O)c2ccc(C#CC3CCCCC3)cc2O[C@@H]1CN(C)Cc1cccnc1	inactive
O=C(c1ccco1)N1CCN(C(=O)N2c3ccccc3Sc3ccccc32)CC1	inactive
CCc1nc(SCC(=O)N2c3ccccc3Sc3ccccc32)c2ccccc2n1	inactive

SMILES	outcome
O=c1[nH]c2ccccc2nc1/C=C/c1ccc(O)cc1	inactive
C[C@H]1CN([C@@H](C)CO)C(=O)c2cccc(NC(=O)Nc3ccc(F)cc3)c2O[C@@H]1CN(C)S(=O)(=O)c1cn(C)cn1	inactive
C[C@H](NS(=O)(=O)c1ccc2c(c1)OCCCO2)C(=O)N1CCN(Cc2ccccc2)CC1	inactive
COc1ccc2c(-c3ccccc3)cc(=O)[nH]c2c1	inactive
O=C(c1cc(-c2ccccc2)nc2ccccc12)N1N=C(C(F)F)CC1(O)C(F)F (configuration not stated)	inactive
C=CCn1c(SCC(=O)Nc2ccc(C(=O)O)cc2)nnc1-c1cccnc1	inactive
COc1ccc(NC(=O)N[C@@H]2C=C[C@@H](CC(=O)NCc3ccccn3)O[C@@H]2CO)cc1	inactive
COc1ccc(C2(NC(C)=O)CCN(C(=O)CCC(=O)O)CC2)cc1	inactive
CCN(C(=O)C1CC1)C1CCS(=O)(=O)C1 (configuration not stated)	inactive
CN(c1ncnc(N)c1[N+](=O)[O-])C1CCS(=O)(=O)C1 (configuration not stated)	inactive
COCC(=O)Nc1ccc2c(c1)OC[C@@H](C)N(C(=O)c1ccccn1)C[C@@H](C)[C@@H](OC)CN(C)C2=O	inactive
CC1CCCCC1NC(=O)C1CCN(S(=O)(=O)N2CCOCC2)CC1 (configuration not stated)	inactive
C[C@H](CO)N1C[C@H](C)[C@@H](CN(C)CC2CC2)Oc2cc(-c3cccnc3)ccc2S1(=O)=O	inactive
CCSc1nnc(NC(=O)CSC2=NCCS2)s1	inactive
COc1cccc(N2C(=O)CC(N3CCC(c4nc5ccccc5[nH]4)CC3)C2=O)c1 (configuration not stated)	inactive
O=C(Cc1ccncc1)NCC[C@H]1CC[C@@H](NC(=O)C2CC2)[C@H](CO)O1	inactive
CCOC(=O)C1=C(CNCc2ccc(C)cc2)NC(=O)NC1c1cc(C)ccc1C (configuration not stated)	inactive
CCN(CC)S(=O)(=O)c1cccc(-c2nnc(SCc3ncc(-c4ccccc4)o3)n2C)c1	inactive
Cc1nc2ccc(C(=O)Nc3ccccc3Cl)cc2s1	inactive
NC(=O)NC(=O)Nc1ccccc1Cl	inactive
